Laboratory results: PubChem BioAssay AID651930 (Southern Research Specialized Biocontainment Screening …, 2012)
Active and inactive are the calls of the source. No rule for the calls is given here.

Experiment: Vero 76 cell cytotoxicity, dose response, cytotoxicity control for VEEV inhibitor project, set 9 (AID 651930)
Conditions: Vero 76 cytotoxicity; series mostly up to 25 µM

Row | SMILES | outcome
1 | O=c1nc(Nc2ccc(F)cc2)sc2ncccc12 | inactive
2 | CCN1CCN(Cc2nc3ncc([N+](=O)[O-])cc3c(=O)n2-c2ccccc2)CC1 | inactive
3 | CN1CCN(C)C(=Nc2ccc([N+](=O)[O-])cc2C(=O)Nc2ccccc2)C1 | inactive
4 | CNCCCN(C)Cc1nc2ccc([N+](=O)[O-])cc2c(=O)n1-c1ccccc1 | inactive
5 | O=c1c2cc([N+](=O)[O-])ccc2nc(CN2CCNCC2)n1-c1ccccc1 | inactive
6 | O=c1c2cc([N+](=O)[O-])ccc2nc(C2CCNCC2)n1-c1ccccc1 | inactive
7 | CN1CCN(C)C(=Nc2ccc(F)cc2C(=O)Nc2ccccc2)C1 | inactive
8 | CCN1CCN(Cc2nc3ccc(S(=O)(=O)O)cc3c(=O)n2-c2ccccc2)CC1 | inactive
9 | CCN1CCN(C(c2nc3ncc([N+](=O)[O-])cc3c(=O)n2-c2ccccc2)C(c2nc3ncc([N+](=O)[O-])cc3c(=O)n2-c2ccccc2)N2CCN(CC)CC2)CC1 (stereo not given) | inactive
10 | CN1CCN(C)C(=Nc2cc(Cl)c(C#N)cc2C(=O)Nc2ccccc2)C1 | inactive
11 | O=C1CN(Cc2nc3ccc([N+](=O)[O-])cc3c(=O)n2-c2ccccc2F)CCN1 | inactive
12 | CCN(CC)c1nc(=O)c2cccnc2s1 | inactive
13 | CN(C)c1cccc(-n2c(CN3CCNCC3)nc3ccc([N+](=O)[O-])cc3c2=O)c1 | inactive
14 | O=c1c2cc([N+](=O)[O-])ccc2nc(CN2CCNCC2)n1-c1ccsc1 | inactive
15 | O=c1c2cc([N+](=O)[O-])ccc2nc(CN2CCNCC2)n1-c1ccccc1F | inactive
16 | CCN1CCN(Cc2nc3ccc(-c4nn[nH]n4)cc3c(=O)n2-c2ccccc2)CC1 | inactive
17 | CCN1CCN(Cc2nc3ccc([N+](=O)[O-])cc3c(=O)n2C)CC1 | inactive
18 | CCN1CCN(Cc2nc3ccc([N+](=O)[O-])cc3c(=O)n2-c2ccccc2F)CC1 | inactive
19 | O=c1nc(Nc2cccc(OCc3ccccc3)c2)sc2ncccc12 | inactive
20 | COc1ccc(Nc2nc(=O)c3cccnc3s2)cc1 | inactive
